± gives the standard deviation of the averaged measurements.
test system: SW480; assay: cell viability (CellTiter-Glo) relative to plate median (fraction of plate median); higher = more viable cells; conditions: 5 µM; treatment time 24 h; reporter: 7TFP
Procedure, shortened: (§1)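 Library compounds, at a final 5 µM, stayed on reporter cells for 24 h. The cells were colorectal cancer lines stably transduced with lentiviral TCF/Wnt firefly luciferase reporters, seeded in 384-well plates 24 h before dosing. Firefly luciferase or CellTiterGlo luminescence from parallel plates was normalised to the plate median in webcellHTS2 (additive, no log transformation), and two independent replicates were averaged.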

Row | Compound | cell viability
1 | CN1CCN(CC(=O)N2c3ccccc3C(=O)Nc3cccnc32)CC1 | 0.9405 ± 0.0035
2 | O.O.O.O.O=C([O-])CC(O)(CC(=O)[O-])C(=O)[O-].[Li+].[Li+].[Li+] | 0.966 ± 0.0028
3 | CC1(C)S[C@@H]2[C@H](NC(=O)[C@H](N)c3ccc(O)cc3)C(=O)N2[C@H]1C(=O)O | 0.95 ± 0.016
4 | CC(C)c1c(C(=O)Nc2ccccc2)c(-c2ccccc2)c(-c2ccc(F)cc2)n1CC[C@@H](O)C[C@@H](O)CC(=O)O | 1.01 ± 0.076
5 | CCC1(C)OC(=O)N(C)C1=O (stereo not drawn) | 0.908 ± 0.0028
6 | C=C1CC[C@@H]2[C@](C)(CO)[C@H](O)CC[C@@]2(C)[C@@H]1C/C=C1/C(=O)OC[C@H]1O | 1.02 ± 0.014
7 | C=CC[C@@H]1/C=C(\C)C[C@H](C)C[C@H](OC)[C@H]2O[C@@](O)(C(=O)C(=O)N3CCCC[C@H]3C(=O)O[C@H](/C(C)=C/[C@@H]3CC[C@@H](O)[C@H](OC)C3)[C@H](C)[C@@H](O)CC1=O)[C@H](C)C[C@@H]2OC | 1.1 ± 0.021
8 | COc1cc2c(cc1OC)-c1cc3ccc(OC)c(OC)c3c[n+]1CC2 | 0.949 ± 0.054

test system: DLD1; assay: TCF/Wnt firefly luciferase reporter signal relative to plate median (fraction of plate median); higher = higher Wnt reporter signal; conditions: 5 µM; treatment time 24 h; reporter: 7TFP
Procedure, shortened: as §1

Row | Compound | TCF/Wnt firefly luciferase reporter signal
9 | Cc1ccc(C(=O)c2ccc(CC(=O)O)n2C)cc1 | 1.07 ± 0.05
10 | CC[C@H]1OC(=O)[C@H](C)[C@@H](O[C@H]2C[C@@](C)(OC)[C@@H](O)[C@H](C)O2)[C@H](C)[C@@H](O[C@@H]2O[C@H](C)C[C@H](N(C)C)[C@H]2O)[C@](C)(O)C[C@@H](C)CN(C)[C@H](C)[C@@H](O)[C@]1(C)O | 0.97 ± 0.1
11 | COc1ccc2ccc(=O)oc2c1 | 0.973 ± 0.053
12 | CCC(=O)O[C@@H]1[C@@H](OC2C(C)/C=C/C(=O)OC(C)C(CO[C@@H]3O[C@H](C)[C@@H](OC(=O)CC)[C@@H](OC)[C@H]3OC)C3OC3/C=C/C(=O)C(C)(O)CC2C)O[C@@H](C)C[C@H]1OC (stereo partly drawn) [Chalcomycin B] | 1.14 ± 0.12
13 | Nc1nc2c(ncn2COCCO)c(=O)[nH]1 | 0.991 ± 0.056
14 | CC1(C)CC[C@]2(C)CC[C@]3(C)C(=CC[C@@H]4[C@@]5(C)CC[C@H](O)C(C)(C)[C@@H]5CC[C@]43C)[C@@H]2C1 [beta-AMYRIN] | 0.913 ± 0.016
15 | O=C(O)c1ccccc1Nc1ccccc1 | 1.09 ± 0.099
16 | C[C@@H]1O[C@@H](O[C@H]2[C@H](O[C@H]3CC[C@@]4(C)[C@@H](CC[C@]5(C)[C@@H]4CC=C4[C@@H]6CC(C)(C)CC[C@]6(C(=O)O)CC[C@]45C)[C@]3(C)CO)OC[C@H](O)[C@@H]2O)[C@H](O)[C@H](O)[C@H]1O | 1.04 ± 0.014
17 | CC(=O)Nc1ccccc1 | 1.05 ± 0.11
18 | CC(=O)OCC(=O)[C@@]1(O)[C@H](OC(C)=O)C[C@H]2[C@@H]3CCC4=CC(=O)C=C[C@]4(C)[C@@]3(F)[C@@H](O)C[C@@]21C | 1.1 ± 0.26
19 | CC1(C)[C@@H](OC(=O)CCC(=O)O)CC[C@]2(C)[C@H]3C(=O)C=C4[C@@H]5C[C@@](C)(C(=O)O)CC[C@]5(C)CC[C@@]4(C)[C@]3(C)CC[C@@H]12 | 1.09
20 | CCC(C)C(N)=O (stereo not drawn) [2-Methylbutyramide] | 1.16 ± 0.071
21 | C=CCSSSCC=C | 1.02 ± 0.073
22 | Cc1cc(O)c(C=O)c2c1C(=O)Oc1c(COC(=O)/C=C/C(=O)O)c(O)c(C(=O)O)c(C)c1O2 | 0.933 ± 0.12
23 | O=C(O)[C@@H](O)[C@H](O)[C@H](O)[C@@H](O)C(=O)O | 1.06 ± 0.035
24 | Nc1nc2c(ncn2[C@H]2C[C@H](O)[C@@H](CO)O2)c(=O)[nH]1 [Desoxyguanosin] | 0.989 ± 0.016
25 | CC(=O)/C=C\[C@@H]1[C@@]2(C)CCCC(C)(C)C2CC[C@@]1(C)O (stereo partly drawn) | 1.165 ± 0.0071
26 | CC(=O)OCC(=O)[C@@]12OC3(CCCC3)O[C@@H]1C[C@H]1[C@@H]3CCC4=CC(=O)C=C[C@]4(C)[C@@]3(F)[C@@H](O)C[C@@]12C | 0.82 ± 0.093
27 | CC(=O)Oc1cccc(O)c1 | 0.952 ± 0.097
28 | CCCOc1ccccc1-c1nc2[nH]nnc2c(=O)[nH]1 | 1.01 ± 0.064

Row | Compound | TCF/Wnt firefly luciferase reporter signal
29 | CC(=O)Oc1ccc2c(c1C(C)C)CCC1C(C)(C)CCC[C@]21C (stereo partly drawn) | 0.98 ± 0.11
30 | CC(=O)NO | 1.155 ± 0.0071
31 | NCCc1c[nH]cn1 | 1.12
32 | CC#C[C@]1(O)CC[C@H]2[C@@H]3CCC4=CC(=O)CCC4=C3[C@@H](c3ccc(N(C)C)cc3)C[C@@]21C | 0.891 ± 0.05
33 | COc1cc(O)c2c(c1)C(=O)c1cc(C)cc(O)c1C2=O | 0.949 ± 0.015
34 | N=c1ccn2c(n1)O[C@H]1[C@H](O)[C@@H](CO)O[C@H]12 | 1.08 ± 0.11
35 | CN1CCN(CCCN2c3ccccc3Sc3ccc(C(F)(F)F)cc32)CC1 | 1.21 ± 0.17
36 | CC(=O)O[C@H]1CC[C@]2(C)[C@H]3CC[C@@]4(C)[C@H](c5ccoc5)OC(=O)[C@H]5O[C@]54[C@]3(C)[C@H](OC(C)=O)C[C@H]2C1(C)C [3beta-ACETOXYDEOXODIHYDROGEDUNIN] | 1.02 ± 0.061
37 | CCCCCCNC(=O)n1cc(F)c(=O)[nH]c1=O | 0.971 ± 0.13
38 | CC12CCC3c4ccc(OCc5ccccc5)cc4CCC3C1C[C@@H](O)[C@@H]2O (stereo partly drawn) | 0.95 ± 0.14
39 | CC1CC(OC(=O)C(O)c2ccccc2)CC(C)(C)N1C (stereo not drawn) | 1.05 ± 0.028
40 | NC(=O)N1c2ccccc2CC(=O)c2ccccc21 | 1.06
41 | CN1CCN(CC(=O)N2c3ccccc3C(=O)Nc3cccnc32)CC1 | 0.796 ± 0.014
42 | O.O.O.O.O=C([O-])CC(O)(CC(=O)[O-])C(=O)[O-].[Li+].[Li+].[Li+] | 0.844 ± 0.012
43 | CC1(C)S[C@@H]2[C@H](NC(=O)[C@H](N)c3ccc(O)cc3)C(=O)N2[C@H]1C(=O)O | 1.11 ± 0.092
44 | CC(C)c1c(C(=O)Nc2ccccc2)c(-c2ccccc2)c(-c2ccc(F)cc2)n1CC[C@@H](O)C[C@@H](O)CC(=O)O | 0.966 ± 0.09
45 | CCC1(C)OC(=O)N(C)C1=O (stereo not drawn) | 0.965 ± 0.0085
46 | C=C1CC[C@@H]2[C@](C)(CO)[C@H](O)CC[C@@]2(C)[C@@H]1C/C=C1/C(=O)OC[C@H]1O | 1.06 ± 0.042
47 | C=CC[C@@H]1/C=C(\C)C[C@H](C)C[C@H](OC)[C@H]2O[C@@](O)(C(=O)C(=O)N3CCCC[C@H]3C(=O)O[C@H](/C(C)=C/[C@@H]3CC[C@@H](O)[C@H](OC)C3)[C@H](C)[C@@H](O)CC1=O)[C@H](C)C[C@@H]2OC | 1.08 ± 0.042
48 | COc1cc2c(cc1OC)-c1cc3ccc(OC)c(OC)c3c[n+]1CC2 | 1.105 ± 0.0071

Reference: the supplement of paper PMC6522484
